This passage reports Potency results from PubChem BioAssay AID1224861 (National Center for Advancing Translational Sciences (NCATS), 2016).

Each structure is given as a SMILES string. Records with an inconclusive call do not appear. Where a call stands in place of a potency, no number is given. Activity calls are given as the source filed them. Calls follow the shape of the dose curve; as a rule, active = well fitted cell-killing curve with a large enough effect; inconclusive = small, poorly fitted or top-dose-only effect, or effect the other way; inactive = flat fitted curve, though single readings scatter.

The nature of this experiment: Compound cytotoxicity measured by an ATP content assay as a counter-screen for lead compounds in human astrocytes. Particulars: human astrocytes viability, ATP luminescence; series mostly up to 46.1 µM. In a few lines:
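Cytotoxicity expressed as percent inhibition of cell viability from ATP-dependent luminescence, read after 10 min at room temperature with 1:1 kit reagent. Compound exposure times matched the primary screens, e.g. 6, 24 or 72 h, in cultured human astrocytes.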
Take `Nc1ccc(N=Nc2ccccc2)c(N)n1`: the Potency result was “inactive”.

Take `O=c1oc2cc(O)ccc2s1`: the Potency entry is “inactive”.

Regarding `CN1CCN(c2cc3c(nn2)Oc2ccccc2N3C)CC1`, the Potency result is “inactive”.

On to `COc1cc(NC(C)CCCN)c2ncccc2c1` (configuration not stated), for which the Potency entry was “inactive”.

Regarding `O=C1C[C@@H](c2ccc(O)cc2)Oc2cc(O)cc(O)c21`, the Potency entry is “inactive”.

Consider `CC(C(=O)O)c1ccc2c(c1)[nH]c1ccc(Cl)cc12` (configuration not stated), for which the Potency result is “inactive”.

As to `O=C1NC(=O)C(=Cc2ccc(-c3ccc(F)cc3)o2)S1`, the Potency result was “inactive”.

As for `CC[C@@]1(O)C[C@H](O[C@H]2C[C@H](N(C)C)[C@H](O[C@H]3C[C@H](O)[C@H](O[C@H]4CCC(=O)[C@H](C)O4)[C@H](C)O3)[C@H](C)O2)c2c(cc3c(c2O)C(=O)c2c(O)cccc2C3=O)[C@@H]1C(=O)OC`, the Potency result is “inactive”.

In the case of `CS(=O)(=O)c1ccc(-c2cn3ccccc3n2)cc1`, the Potency was 8.69 µM (active).

Regarding `O=C(/C=C/c1ccc(O)cc1)c1ccc(O)cc1O`, the Potency entry was “inactive”.

Consider `Nc1ncnc2c1ncn2[C@@H]1O[C@@H](CO)[C@H](O)[C@H]1O`, for which the Potency result is “inactive”.

In the case of `CC(C(=O)O)c1ccc(C(=O)c2ccccc2)s1` (configuration not stated), the Potency entry was “inactive”.

On to `COc1cc2nc(N3CCN(C(=O)C4CCCO4)CC3)nc(N)c2cc1OC` (configuration not stated), for which the Potency entry is “inactive”.

As for `O=C(CS)Nc1ccccc1`, the Potency result is “inactive”.

For `COc1ccc(-c2cc(=O)c3c(O)cc(O)cc3o2)cc1O`, the Potency result is “inactive”.

For the compound `CCCCCNC(=O)N1CCC(CN(Cc2ccc(Cl)cc2)Cc2ccc([N+](=O)[O-])s2)C1` (configuration not stated), the Potency entry was “inactive”.

As for `CN(C)c1ccc(N=NS(=O)(=O)O)cc1`, the Potency entry was “inactive”.

For the compound `Oc1cc(O)cc(/C=C/c2ccc(O)c(O)c2)c1`, the Potency was 8.69 µM (active).

For `O=S(=O)(O)c1ccc2nc(-c3ccccc3)[nH]c2c1`, the Potency result was “inactive”.

For the compound `CC(C)c1ccc2oc3nc(N)c(C(=O)O)cc3c(=O)c2c1`, the Potency is 2.75 µM (active).

Consider `CCOCCOC(=O)/C=C/c1ccc(OC)cc1`, for which the Potency result is “inactive”.

As to `N[C@H](CSC(c1ccccc1)(c1ccccc1)c1ccccc1)C(=O)O`, the Potency result was “inactive”.

Regarding `NC(N)=NN=C(/C=C/c1ccc([N+](=O)[O-])o1)/C=C/c1ccc([N+](=O)[O-])o1`, the Potency was 3.46 µM (active).

Take `O=c1c(-c2ccc(O)cc2)coc2cc(OC3O[C@H](CO)[C@H](O)[C@H](O)[C@H]3O)cc(O)c12` (some centres not stated): the Potency result was “inactive”.

As to `O=C(Nc1cc2cc[nH]c2cn1)c1ccccc1`, the Potency was 0.489 µM (active).

Consider `CCC(C(=O)O)c1ccc(N2Cc3ccccc3C2=O)cc1` (configuration not stated), for which the Potency result was “inactive”.

As to `CNC1[C@H](O)C(O[C@@H]2C(O)C(O[C@H]3O[C@H]([C@@H](C)NC)CC[C@H]3N)[C@@H](N)C[C@H]2N)OC[C@]1(C)O` (some centres not stated), the Potency result is “inactive”.

`O=C(O)CCC(=O)c1ccc(-c2ccccc2)cc1`: the Potency entry was “inactive”.

For the compound `O=C(O)c1cccc(-c2noc(-c3ccccc3F)n2)c1`, the Potency is 5.48 µM (active).

`O=C1c2ccccc2C(=O)c2c1ccc(O)c2O`: the Potency entry was “inactive”.

On to `NC(=O)c1cccc2[nH]c(-c3ccc([C@H]4CCCN4)cc3F)nc12`, for which the Potency is 5.48 µM (active).

For `Cc1[nH]c(C=C2C(=O)Nc3ccccc32)c(C)c1CCC(=O)O`, the Potency result is “inactive”.

For `C[C@H](NC(=O)C(=O)Nc1ccccc1C(C)(C)C)C(=O)N[C@@H](CC(=O)O)C(=O)COc1c(F)c(F)cc(F)c1F`, the Potency entry is “inactive”.

Take `O[C@@H](COc1cccc2ncccc12)CN1CCN(C2c3ccccc3[C@@H]3[C@H](c4ccccc42)C3(F)F)CC1` (some centres not stated): the Potency result was “inactive”.

For `C[C@@H](N)c1ccc(C(=O)Nc2ccnc3[nH]ccc23)cc1`, the Potency entry is “inactive”.

For `CC[C@]1(O)C[C@H]2CN(CCc3c([nH]c4ccccc34)[C@@](C(=O)OC)(c3cc4c(cc3OC)N(C=O)[C@H]3[C@@](O)(C(=O)OC)[C@H](OC(C)=O)[C@]5(CC)C=CCN6CC[C@]43[C@@H]65)C2)C1`, the Potency result was “inactive”.

Take `CN(C)c1ccc2cc(C(=O)N[C@@H](CCCN=C(N)CCl)C(=O)NCc3ccccc3)ccc2c1`: the Potency entry was “inactive”.
